Source: PubChem BioAssay (several laboratories)
Rv3671c inh – inhibits the M. tuberculosis serine protease Rv3671c; inhibition, % at 5.96 µM; 320,000 tested, 0.048% active; P9WHR9; in the data active means inhibition above about 38%;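 further: extracellular domain of Rv3671c used as enzyme; 0% = enzyme with DMSO and 100% = no enzyme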
Target sequence (P9WHR9 whole entry, looked up, the tested form may be a part): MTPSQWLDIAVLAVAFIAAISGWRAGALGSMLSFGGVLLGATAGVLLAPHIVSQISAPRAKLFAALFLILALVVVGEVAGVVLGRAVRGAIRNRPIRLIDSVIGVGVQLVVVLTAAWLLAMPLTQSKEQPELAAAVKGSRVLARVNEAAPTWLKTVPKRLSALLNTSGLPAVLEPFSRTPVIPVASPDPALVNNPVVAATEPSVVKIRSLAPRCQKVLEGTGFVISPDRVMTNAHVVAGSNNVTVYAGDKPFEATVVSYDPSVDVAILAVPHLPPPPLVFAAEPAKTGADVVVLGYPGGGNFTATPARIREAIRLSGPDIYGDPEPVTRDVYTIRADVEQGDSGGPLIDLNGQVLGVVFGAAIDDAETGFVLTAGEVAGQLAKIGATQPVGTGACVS
BJeLR lethal – BJeLR cell viability loss; 300,000 tested, 0.17% active; inhibition, % (no concentration beside the values); BJeLR (HRASV12) viability, CellTiter-Glo ATP luminescence, 48 h; in the data active means inhibition above about 50%
PrP 5UTR inh – suppresses PrP 5' UTR mRNA reporter expression; cell-based PrP 5' UTR mRNA reporter, plate reader; AID 488862; inhibition, % (no concentration beside the values); 340,000 tested, 0.35% active; in the data active means inhibition above about 52%; further: 0 = median of the neutral control wells
Mtb UGM inh – Mtb UDP-galactopyranose mutase inhibition; P9WIQ1; purified UGM, fluorescence polarization probe displacement; inhibition, % at 10 µM; 320,000 tested, 0.06% active; in the data active means inhibition above about 10%, passing the limit was not always enough
RecA splice inh – Mtb RecA intein splicing inhibition; cell-free RecA intein splicing, fluorescence; P9WHJ3; AID 2221; 290,000 tested, 0.75% active; inhibition, % (no concentration beside the values); in the data active means inhibition above about 30%;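 further: 0% = vehicle wells and 100% = reference inhibitor control wells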
FadD28 FP inh – inhibitors of Mycobacterium tuberculosis FadD28 bisubstrate binding. FadD28 bisubstrate probe binding, fluorescence polarization. inhibition, % at 12.5 µM. 360,000 tested, 0.22% active; in the data active means inhibition above about 8.5%, passing the limit was not always enough
* hit, by the source's call; x = no result given. Compounds with a hit are over-represented: about 1.3% of the library has one in this group of screens.

SMILES	Rv3671c inh	BJeLR lethal	PrP 5UTR inh	Mtb UGM inh	RecA splice inh	FadD28 FP inh
COc1cccc(C(=Cc2ccc([N+](=O)[O-])cc2)C(=O)O)c1	x	x	x	x	x	-3
Cc1nc2ccccn2c1-c1csc(Nc2cccc(O)c2)n1	x	55*	-20	x	4	-1
Nc1ccc2nc(N3CCOCC3)sc2c1	-1	1	-53	0	80*	-1
NC[C@H](Cc1ccccc1)NCCCCC1CCCCC1	3	x	-25	-3	x	-6
CCCCCCCCCCCCCCCC[n+]1cccc2ccccc21	1	x	10	0	x	17*
COCCCNC(=O)Cc1c(C)c2c(cc(C)c3c(C(C)(C)C)coc32)oc1=O	3	66*	12	-2	7	-3
O=C(CCCN1C(=O)/C(=C\c2cccs2)SC1=S)Nc1ccc(O)cc1C(=O)O	-10	-11	-24	2	32*	3
COc1cc(/C=C2/C(=N)N3C(=NC2=O)SN=C3S(C)(=O)=O)ccc1OC(=O)c1ccco1	-2	-7	-19	-4	26	-3
COc1ccc(C(=O)OCC(=O)N2c3ccccc3CC2C)cc1S(=O)(=O)N1CCOCC1 (configuration not stated)	x	x	x	x	x	0
CCOc1ccccc1NC(=O)COC(=O)C1COc2ccccc2O1 (configuration not stated)	x	x	x	x	x	-3
COc1cc(OC)cc(-c2nnc(SCC(=O)N(C(C)C)C(C)C)o2)c1	-1	1	-14	2	-1	-3
CCCCOc1[nH]c2nc(-c3ccco3)n(Cc3ccco3)c(=N)c2c1C#N	10	5	-13	3	-25	11*
CNC(C)Cc1ccccc1Sc1ccc(O)cc1 (configuration not stated)	-3	-2	-74	1	-7	-3
Cn1c(=O)c2c(ncn2Cc2ccc(Cl)cc2)n(C)c1=O	-3	4	-18	0	8	16*
COc1ccc(C(=O)N2CCC(C)(C(=O)NS(=O)(=O)C3CC3)C2)cc1 (configuration not stated)	x	x	x	x	x	2
COc1ccc(NC(=O)CSc2nnc3n2CCCCC3)cc1OC	x	x	x	x	x	0
CN1C(=O)c2ccc(Oc3ccccc3)cc2C1=O	1	-1	-11	-2	1	-1
C#CCOc1ccc(C2C3=C(COC3=O)Nc3cc4c(cc32)OCO4)cc1OC (configuration not stated)	x	61*	16	x	-1	0
CCOC(=O)C1Nc2ccc(Br)cc2C2C=CCC12 (configuration not stated)	-4	-7	-24	0	10	-2
O=C1NC(=O)/C(=C/c2cccc([N+](=O)[O-])c2)N1	0	12	8	-1	1	-2
COc1cccc(N2C(=O)NC(=O)/C(=C/c3ccc4c(c3)Cc3ccccc3-4)C2=O)c1	-8	6	-15	3	2	-3
O=C(Nn1c(O)c(C=C2N=c3ccccc3=N2)sc1=S)c1ccc(Cl)cc1	-15	-4	-16	-2	-2	48*
O=C(NCc1cccnc1)c1ccc(NC(=O)c2ccc(Br)cc2)cc1	-6	78*	-10	-3	1	-1
COc1ccc(NC(=O)Nc2nnc([C@@H]3C[C@H](O)[C@@H](CO)O3)s2)cc1	x	x	x	x	x	0
O=C(NCc1cccnc1)c1cc(C2CCCN(S(=O)(=O)c3cccc4cccnc34)C2)on1 (configuration not stated)	x	x	x	x	x	-3
SMILES	Rv3671c inh	BJeLR lethal	PrP 5UTR inh	Mtb UGM inh	RecA splice inh	FadD28 FP inh
Cc1cc(OCC(=O)Nc2cccc(S(=O)(=O)N3CCCCC3)c2)ccc1Cl	-120	x	0	1	x	-1
O=C1/C(=C/C=C/c2ccco2)SC(=S)N1c1ccc(O)cc1	15	10	-39	-1	16	18*
CCN(CC)C(=O)CSc1nnc2nnc3cc(Cl)ccc3n12	-8	-3	-27	2	42*	-2
O=C(CSc1ncnc2c1nnn2Cc1ccccc1F)N1CCN(c2ccccc2)CC1	x	5	-13	x	43*	-3
Cn1c2ccccc2c2cc(C(=O)NNC(=O)CCl)sc21	2	3	-13	5	33*	-3
CCOc1ccccc1NC(=O)CN(c1ccc(Cl)cc1)S(C)(=O)=O	2	2	-30	-1	2	-2
CC(C)Cc1ccc(S(=O)(=O)Nc2ccc3[nH]c(=O)[nH]c3c2)cc1	-1	-2	-16	-1	0	-2
CCCCCCCCCCCCCCCC[n+]1cccc(C(=O)N(CC)CC)c1	-8	9	-12	-3	-1	14*
CCc1cccc2c(C(=O)COC(=O)[C@@H]3CC(O)CN3S(=O)(=O)c3ccccc3[N+](=O)[O-])c[nH]c12 (some centres not stated)	-3	x	-1	-1	x	11*
O=C(O)c1cc(O)c2c(c1)C(=O)c1cc(O)cc(O)c1C2=O	11	8	-13	3	5	13*
C[C@H]1COC(=O)[C@@H](Cc2ccc(F)cc2)C/C=C\C[C@H](CC(=O)N(CCO)Cc2ccccc2)C(=O)N1	0	x	-14	-1	x	-4
O=C(Cn1cnc2c(nnn2Cc2ccccc2F)c1=O)N1CCN(c2ccccc2)CC1	-4	-9	-14	0	1	-2
O=C(Cc1ccc(-c2ccccc2)cc1)NCc1ccccc1	-14	64*	24	3	-3	2
COc1cccc(N=Nc2ccc(O)c3ncccc23)c1	2	66*	-2	-2	-2	-4
CCCCCCCCCCCCCCCC[n+]1ccc(C(N)=O)cc1	4	x	-12	2	x	22*
O=C(CCCN1C(=O)/C(=C\c2cccs2)SC1=S)Nc1ccc(C(=O)O)cc1	-12	5	-9	4	14	-1
CCCCN(CCCC)Cc1cc(=O)oc2cc(OC)c(Cl)cc12	x	x	x	x	x	-1
COc1ccc(/C=N/NC(=O)c2nn(-c3ccccc3)c(=O)c3c(N)scc23)cc1	-49	4	-2	0	68*	0
O=[N+]([O-])c1ccc(-[n+]2c(-c3ccccc3)cc(-c3ccccc3)cc2-c2ccccc2)cc1	1	-1	-18	1	0	0
CC(=O)N(C)Cc1ccc(C(=O)CCl)cc1	5	0	-20	2	37*	0
CCOC(=O)C1=C(C)OC(=Cc2ccc(OC)cc2)C1=O	x	x	x	x	x	-1
O=C(COc1ccccc1Cl)Nc1ccc(C(=O)N2CCCCC2)cc1	-3	0	-11	2	-1	0
O=C(Nc1cccc(-c2nc3ccccc3[nH]2)c1)c1cccc(NC(=O)c2ccco2)c1	-138	6	-11	-1	-19	17*
O=C(CCCN1C(=O)/C(=C\c2ccco2)SC1=S)Nc1ccc(O)cc1C(=O)O	-23	-5	-2	0	24	40*
